Experimental data as given in PubChem BioAssay AID488890 (Southern Research Specialized Biocontainment Screening …, 2010).
Out of some 320,000 compounds screened, about 1,300 (0.41%) were called active. Another 3% or so got no clear call; they are omitted. No rule for the calls is given here. Only a sample is shown. Results with a measured potency or affinity are listed apart.

Assay: growth inhibition of non-replicating M. tuberculosis (AID 488890);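 also: plate controls were DMSO cells for no effect and high antibiotic wells for full effect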
Conditions: Mycobacterium tuberculosis non-replicating, at 25 µM, stronger effect = higher value

SMILES | inhibition [%]
CCOc1ccc2oc(C(=O)OCC(=O)NC3CCCC3)c(C)c2c1 | 9.82
O=C(c1ccc2c(c1)CCN2S(=O)(=O)c1ccccc1)N1CCN(c2ccc(F)cc2)CC1 | 18.7
NC(=O)c1sc2nc(N3CCOCC3)c3c(c2c1N)CCCC3 | 3.31
CCN(CC)CCOC(=O)C(Cc1ccco1)Cc1cccc2ccccc12 (stereo unspecified) | 12.1
COc1ccc2c(c1OC)C(=O)OC2Nc1nc(-c2cc3ccccc3oc2=O)cs1 (stereo unspecified) | 2.83
COc1cc(S(=O)(=O)N2CCOCC2)cc(C(=O)OCC(=O)NC2CCCCC2)c1OC | -1.4
O=C(/C=C/c1cc([N+](=O)[O-])ccc1OC(F)F)Nc1cccc(OC(F)F)c1 | 0.25
COCCn1c(=NC(=O)CSCC(=O)N2CCOCC2)sc2ccccc21 | -8.23
Cn1cccc1C(=O)OCC(=O)Nc1cccc(S(=O)(=O)N2CCOCC2)c1 | -0.69
COC(=O)C1=C(c2ccc(OC)c(OC)c2)C[C@@H]2CC[C@H]1N2C(=O)NCc1cc(C)oc1C(F)(F)F | -13.9
Oc1cccc(Nc2nc(-c3ccccc3Cl)nc3ccccc23)c1 | 1.57
Cc1ccnc(NC(=O)c2oc3ccccc3c2C)c1 | 20.3
O=C(COC(=O)c1cc2ccccc2o1)c1ccccc1 | 51.9
O=C(Nc1ccc(NC(=O)c2cc3ccccc3o2)cc1)c1ccco1 | 2.59
O=C(Nc1ccccc1)c1ccc(OC(=O)c2cc3ccccc3o2)cc1 | 45.2
CC(C)C(=O)Nc1cccc(NC(=O)c2cc3ccccc3o2)c1 | 2.48
Cc1ccc(C)c(NC(=O)c2cc3ccccc3o2)c1 | 75.5
CC(=O)Nc1cccc(NC(=O)c2cc3ccccc3o2)c1 | 32.4
O=C(O)c1ccc(NC(=O)c2cc3ccccc3o2)cc1 | 19.5
O=C(CSCc1cnn(-c2ccccc2)c1-n1cccc1)N1CCN(Cc2ccccc2)CC1 | 2.12
C=CC[C@@H](CC(=O)N[C@H](CO)Cc1ccccc1)C(=O)N[C@@H](COC(=O)[C@@H](CC=C)CC(=O)OC(C)(C)C)Cc1c[nH]c2ccccc12 | 61
CCN(Cc1ccccc1)C(=O)CSc1nc(C)cc(=O)[nH]1 | 10.7

SMILES | inhibition [%]
Nc1c(C(=O)Nc2cccc(F)c2)nnn1-c1cccc(C(F)(F)F)c1 | -17.3
COc1cc(C[C@@H]2C(=O)OC[C@H]2Cc2ccc(OC)c(OC)c2)ccc1O | -6.61
O=S(=O)(NCC(c1ccco1)N1CCCCC1)c1ccccc1C(F)(F)F (stereo unspecified) | 5.94
Cc1ccc(C(=O)N(C)CCOc2ccccc2)cc1S(=O)(=O)N1CCCCC1 | 14.5
O=C(NC1CCCCC1)C(c1cccs1)N(CCCN1CCOCC1)C(=O)c1ccc(-c2ccccc2)[nH]1 (stereo unspecified) | 44.4
COc1ccc(NC(=O)c2cc3ccccc3o2)cc1OC | 53.8
CC(=O)c1ccc(NC(=O)c2cc3ccccc3o2)cc1 | 76.8
Cc1ccc(C2=NN(CCC(=O)NCc3ccc4c(c3)OCO4)C(=O)CC2)cc1 | 4.59
COCCN(C(=O)C1CCCO1)c1c(N)n(CC(C)C)c(=O)[nH]c1=O (stereo unspecified) | -18.2
NC(=S)N/N=C/c1c(O)c(Br)cc2oc3c(c12)CCCC3 | 56.5
Oc1ccc2oc3c(c2c1C=NCc1ccncc1)CCCC3 | 3.96
Cc1nnc(SCC(=O)NNC(=O)c2ccco2)n1-c1cccc(Cl)c1 | -5.26
CCC(CC)C(=O)N=C1SC2CS(=O)(=O)CC2N1CCc1ccc(OC)c(OC)c1 (stereo unspecified) | -2.38
Cn1nnnc1Sc1ncnc2scc(-c3ccccc3)c12 | 48.6
Cn1nnnc1Sc1ncnc2scc(-c3ccc(-c4ccccc4)cc3)c12 | 77
Nc1nc(SCCO)[nH]c(=O)c1NC(=O)c1ccco1 | -5.12
CCCCCN(C(=O)CCC(=O)OCCOc1ccccc1)c1c(N)n(CCCC)c(=O)[nH]c1=O | -0.11
CCCCN(C)C(=O)c1cc2cc3ccc(OC)cc3nc2o1 | 71.6
CCN1CCN(C(=O)c2cc3cc4ccc(OC)cc4nc3s2)CC1 | 18.5
O=c1[nH]c(C2C3CC4CC(C3)CC2C4)nc2ccccc12 (stereo unspecified) | 21.6
COc1ccc(C(CC(=O)N2CCCC(C)C2)c2c(OC)cc(OC)c3ccc(=O)oc23)cc1 (stereo unspecified) | 28.4
Cc1ccc(S(=O)(=O)Nc2ncnc3ccccc23)cc1 | -1.77

SMILES | inhibition [%]
CCCCn1c(SCC(=O)NCc2ccco2)nc2cc(S(N)(=O)=O)ccc21 | 1.57
COc1ccc(C2=NN(C(=O)CSc3nc(=O)n4cc(C)ccc4n3)C(c3ccc(C)cc3)C2)cc1 (stereo unspecified) | 38.7
Cc1ccc2cc(C3CC(c4ccco4)=NN3C(=O)CCC(=O)O)c(Cl)nc2c1 (stereo unspecified) | 2.6
CCOC(=O)c1c(C)c(C(=O)NC(C)COC)c(C)n1CC (stereo unspecified) | -4.24
O=c1c(C(c2ccc(Cl)cc2)c2c(O)nc3n(c2=O)CCCS3)c(O)nc2n1CCCS2 | 8.19
N#Cc1c(-c2ccc(Cl)cc2)nc2n(c1=O)CCCS2 | 4.51
Cc1ccc(C(=O)N/N=C\c2sccc2C)cn1 | -5.99
O=C(N/N=C/c1ccccc1[N+](=O)[O-])c1ccncc1 | 35.4
Cc1ccc(/C=N\NC(=O)c2cncc(Br)c2)o1 | 46.2
O=C(N/N=C/c1cccn1-c1ccc([N+](=O)[O-])cc1)c1cccnc1 | -10.5
O=C(N/N=C/c1ccc(-c2ccccc2[N+](=O)[O-])o1)c1cncc(Br)c1 | 11.6
O=C(N/N=C/c1ccc([N+](=O)[O-])cc1)c1cccnc1 | -3.53
Cc1ccc(C(=O)N/N=C\c2ccc([N+](=O)[O-])o2)cn1 | 70.4
O=C(N/N=C/c1ccc(O)c([N+](=O)[O-])c1)c1ccncc1 | 56.1
CCOc1ccc(C(=O)NC2CCN(C(=O)Nc3ccc(F)cc3)CC2)cc1 | -4.31
CN(c1ccccc1)S(=O)(=O)c1ccc(Cl)c(C(=O)NC2=NCCS2)c1 | 27.5
O=C(Nc1nnc(C23CC4CC(CC(C4)C2)C3)s1)c1ccc(N2C(=O)CCC2=O)cc1 | 13.4
COc1cc(NC(=S)N2CCOCC2)c(OC)cc1Cl | 1.57
CCOc1ccccc1NC(=O)C1CCCCN1S(=O)(=O)c1ccc(F)cc1 (stereo unspecified) | 14.8
COc1ccc(/C=C2\C(=O)NC(=O)N(Cc3ccccc3)C2=O)c(OC)c1OC | -15.4
O=C(NCC(=O)N1CCN(Cc2ccc3c(c2)OCO3)CC1)c1ccccc1F | 6.65
N#C/C(N)=C(/C#N)N=Cc1cccc(Cl)c1 | 8.31
